Source: the supplement of paper PMC6555819

Columns and labels:
Experiment in all cases: PBM binding z-score (relative to random genomic background probes); higher = stronger binding; sequences stand for … in GC…GCGATTGACAGCGTAGAATGAAGG
[1] = test system: FXR:RXRa (NR concentration 270 nM, RXRa partner concentration 90 nM)
Outline: (§1)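 Binding buffer was PBS pH 7.4 with 2% milk, 0.02% Triton X-100, 1 mM DTT, 0.2 mg/mL BSA and 0.4 mg/ml salmon testes DNA. In it, ligand-free nuclear receptor dimers were incubated 1 h on custom Agilent 4×180K protein-binding microarrays carrying double-stranded probes. Antibodies against each partner (one per run) detected binding, and z-scores were calculated against random background probes after regression normalization of scanned fluorescence.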

[2] = test system: LXRa:RXRa (NR concentration 270 nM, RXRa partner concentration 90 nM)
Outline: as §1

[3] = test system: LXRa homodimer (NR concentration 270 nM)
Outline: as §1

[4] = test system: LXRb:RXRa (NR concentration 270 nM, RXRa partner concentration 90 nM)
Outline: as §1

[5] = test system: LXRb homodimer (NR concentration 270 nM)
Outline: as §1

[6] = test system: PPARa:RXRa (NR concentration 270 nM, RXRa partner concentration 90 nM)
Outline: as §1

[7] = test system: PPARg:RXRa (NR concentration 180 nM, RXRa partner concentration 90 nM)
Outline: as §1

[8] = test system: PPARg:RXRa 270nM:90nM, anti-RXR (NR concentration 270 nM, RXRa partner concentration 90 nM)
Outline: as §1

[9] = test system: PPARg:RXRa 30nM:10nM, anti-RXR (NR concentration 30 nM, RXRa partner concentration 10 nM)
Outline: as §1

[10] = test system: PPARg:RXRa 90nM:30nM, anti-RXR (NR concentration 90 nM, RXRa partner concentration 30 nM)
Outline: as §1

[11] = test system: PPARg:RXRa DBDmut IVT, anti-RXR (DBD mutation: RXRa K156A/R161A, NR concentration 270 nM, RXRa partner concentration 90 nM)
Outline: as §1

[12] = test system: PPARg:RXRa IVT, anti-PPARg (NR concentration 270 nM, RXRa partner concentration 90 nM)
Outline: as §1

[13] = test system: PPARg DBDmut:RXRa IVT, anti-PPARg (DBD mutation: PPARg1 K132A/R137A, NR concentration 270 nM, RXRa partner concentration 90 nM)
Outline: as §1

[14] = test system: PPARg DBDmut IVT, anti-PPARg (DBD mutation: PPARg1 K132A/R137A, NR concentration 270 nM)
Outline: as §1

[15] = test system: PPARg homodimer (NR concentration 180 nM)
Outline: as §1

[16] = test system: PXR:RXRa (NR concentration 270 nM, RXRa partner concentration 90 nM)
Outline: as §1

[17] = test system: PXR homodimer (NR concentration 270 nM)
Outline: as §1

[18] = test system: RARa:RXR (NR concentration 270 nM, RXRa partner concentration 90 nM)
Outline: as §1

[19] = test system: RARa homodimer (NR concentration 270 nM)
Outline: as §1

[20] = test system: RARb:RXRa (NR concentration 270 nM, RXRa partner concentration 90 nM)
Outline: as §1

Sequence	PBM binding z-score [1]	PBM binding z-score [2]	PBM binding z-score [3]	PBM binding z-score [4]	PBM binding z-score [5]	PBM binding z-score [6]	PBM binding z-score [7]	PBM binding z-score [8]	PBM binding z-score [9]	PBM binding z-score [10]	PBM binding z-score [11]	PBM binding z-score [12]	PBM binding z-score [13]	PBM binding z-score [14]	PBM binding z-score [15]	PBM binding z-score [16]	PBM binding z-score [17]	PBM binding z-score [18]	PBM binding z-score [19]	PBM binding z-score [20]
CGCCCAAGGTCAATGCTAGGTCAGTGAAAGCATT	6.51	5.61	2.46	4.24	0.667	4.93	4.07	4.33	1.03	3.08	2.79	3.47	-0.141	-0.36	5.9	4.68	1.04	6.04	0.81	5.09
GCTTACGGGTCAAAGGTTATAGCTTGAATAGAAT	6.94	5.6	0.366	5.39	0.468	6.66	11.3	9.06	8.76	10.9	4.25	5.72	1.28	1.02	1.88	5.86	0.119	7.89	0.811	4.34
ATCGCAAGGTCGAAGGTGAGTATACCCACCCGAA	1.5	1.58	-0.525	1.16	-0.359	3.01	2.77	3.69	0.969	2.25	-0.513	1.21	0.246	-0.257	0.231	1.89	-0.311	2.65	-0.621	2.41
AGTCAAAGTTCATCTAGGTACCGTAAGATATGCT	6.55	6.25	5.57	3.95	1.62	4.76	6.25	6.29	3.36	5.38	0.148	2.85	2.26	1.1	3.06	5.28	5.43	3.85	1.42	4.81
GATACAGGGTCCGCTAGAGGCCAGAGTATGGAAA	-0.588	-0.752	-0.713	-1.11	-1.38	-0.848	0.112	-0.726	-0.417	-1.24	-1.31	-0.762	-1.66	-1.32	-0.788	-0.821	-0.331	-0.782	-1.34	0.181
CGTCAAGGTTCAACTAAGGTAACGTAAAGCACGC	5.26	4.66	1.12	2.96	0.335	4.18	2.49	2.73	0.464	1.82	-0.0468	0.857	-0.137	-0.827	1.13	3.96	0.241	3.05	0.652	3.14
TCTCGGAGGACACTAAGGTCAGAGCTTTCCAGAG	1.87	1.63	0.625	1.5	-0.615	2.32	0.459	1.84	2.1	1.81	1.61	1.22	-0.543	-1.32	1.72	3.24	6.61	2.71	-0.0898	3.32
TCGAGTAGGTTACCAATGGGGCATTCCGCTTTCT	0.135	1.46	-0.855	0.838	-1.11	1.01	-0.123	1.1	1.11	0.974	3.12	2.43	-0.775	-0.0752	-0.326	-0.00662	-1.08	0.186	-1.04	0.81
AAGACAGGGTCACTAGGCCAGAGTAGGTACGAAT	5.99	3.14	-0.215	3.25	-0.368	5.62	7.53	6.21	2.71	5.21	3.14	5.06	0.632	0.999	1.27	2.89	0.212	4.16	-0.193	4.21
ATAACGAGGGCACGCTGAGTTGATAGCAGAGTAG	0.657	1.11	-0.0272	0.34	0.00771	2.24	2.45	1.88	0.803	1.22	4.2	4.09	1.98	1.47	0.669	1.83	0.518	1.04	-0.277	2.61
CCTAGCAGGCCAAGCTGGGTCACTCAAGGCTTGA	1.55	0.966	-0.429	0.821	-1.36	1.82	-0.199	0.0206	-0.847	-0.107	1.17	0.818	-0.82	-1.65	0.234	0.605	-0.579	1.29	-0.984	1.7
CTCGTAAGGTCGGTTGAGGTGAGTATACGGATAA	2.14	1.03	-0.261	0.701	-0.404	1.46	0.0124	0.578	-0.175	0.326	0.0738	0.679	-0.123	0.104	0.333	2.72	0.279	1.82	-0.0631	2.29
AGTCAAAGTTCATCTAGGCAACGTAAGATATGCT	6.17	6.15	4.67	3.78	1.77	4.92	6.47	6.11	3.4	5.44	0.192	3.08	1.23	0.857	2.59	5.11	4.94	3.62	0.925	5.1
GCTGCTAGGTCAGGTTGGTCAGCTGACGGGTACG	1.19	0.902	-0.423	0.356	-0.106	1.26	0.207	1.04	-0.528	0.514	2.92	2.16	0.00411	-0.207	1.24	0.407	-0.471	0.946	-0.516	3.17
